A number with no mark means an inactive call. How the calls were made is not given here.
tested on: HIV-1 nucleocapsid protein NCp7 (binding to TG oligonucleotide); experiment: HIV Nucleocapsid (AID 346); conditions: HIV-1 NC / fluorescein-TGTGTGTG probe, fluorescence polarization;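 further: potency is for inhibitors that block NC binding and lower polarization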
Procedure, shortened: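 Fluorescence polarization binding of 100 nM HIV-1 NC to 10 nM fluorescein-labelled TG4xF oligonucleotide. Buffer was Hepes pH 7.5 with 250mM NaCl, 1uM ZnCl2, TCEP and 2-mercaptoethanol. Compounds were incubated 1 hr at room temperature before the read.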
Potency means the concentration at half of the fitted maximal effect.

Question: Which Potency does the source give for `CC(=O)N1CCC2(CCCN(Cc3cc(C(F)(F)F)cc(C(F)(F)F)c3)C2)CC1` here?
Answer: > 20 µM

Question: How did the Potency turn out when `CN(C)c1ncc2nc(-c3ccc(F)cc3)c(=O)n(-c3ccccc3)c2n1` was run?
Answer: > 20 µM

Question: Which Potency does the source give for `COc1ccccc1CNc1nc(-c2ccc3c(c2)OCO3)nc2ccccc12` here?
Answer: > 20 µM

Question: `COC(=O)N1CCC2(CCCN(Cc3nccs3)C2)CC1` was tested. Which Potency did it give?
Answer: > 20 µM

Question: With `Cn1cccc1C(=O)N1CCC2(CC1)CCN(c1cccc(-c3ccccc3)c1)CC2` as the compound, how does the Potency read?
Answer: > 20 µM

Question: Which Potency does the source give for `COc1ncc2nc(-c3cccs3)c(=O)n(CCc3ccccc3)c2n1` here?
Answer: > 20 µM

Question: With `COc1ccc2[nH]cc(CCNc3ncnc4ccc(-c5cccc(C#N)c5)cc34)c2c1` as the compound, how does the Potency read?
Answer: > 20 µM

Question: How did the Potency turn out when `Cc1cnc(CNc2ccnc(-c3c(C)noc3C)n2)cn1` was run?
Answer: > 20 µM

Question: `O=C(c1cccc(F)c1)N1CCC2(CCCN(c3ccccc3)C2)CC1` was tested. Which Potency did it give?
Answer: > 20 µM

Question: Which Potency does the source give for `Cn1cccc1C(=O)N1CCC[C@@]2(CCN(Cc3ccccc3)C2)C1` here?
Answer: > 20 µM

Question: Which Potency does the source give for `Cc1ccccc1-c1cc(N(C)Cc2ccco2)ncn1` here?
Answer: > 20 µM

Question: For `CC(=O)NCCNc1nc(-c2c(C)noc2C)nc2ccccc12`, which Potency is on record?
Answer: > 20 µM

Question: How did the Potency turn out when `CS(=O)(=O)N1CCC2(CC1)CN(Cc1cc(C(F)(F)F)cc(C(F)(F)F)c1)C2` was run?
Answer: > 20 µM

Question: `O=C(c1ccco1)N1CCC2(CC1)CN(c1ccccc1)C2` was tested. Which Potency did it give?
Answer: > 20 µM

Question: For `Cc1cnc(CNc2nc(-c3cccnc3)nc3ccccc23)cn1`, which Potency is on record?
Answer: > 20 µM

Question: With `COc1ccccc1-c1cncnc1NCc1cccnc1` as the compound, how does the Potency read?
Answer: > 20 µM

Question: For `CS(=O)(=O)N1CCC2(CCN(C(c3ccccc3)c3ccccc3)CC2)CC1`, which Potency is on record?
Answer: > 20 µM

Question: Which Potency does the source give for `CN(C)C(=O)c1ccc(-c2nc(Nc3ccc(F)cc3)c3ccccc3n2)cc1` here?
Answer: > 20 µM

Question: For `O=c1cnc2cnc(Oc3cccc(Cl)c3)nc2n1CCc1ccccc1`, which Potency is on record?
Answer: > 20 µM

Question: How did the Potency turn out when `COc1cccc(Cn2c(=O)c(CCc3ccccc3)nc3cnc(N(C)C)nc32)c1` was run?
Answer: > 4 µM

Question: For `COc1ccc(CNc2nc(-c3ccc(N(C)C)cc3)nc3ccccc23)c(OC)c1`, which Potency is on record?
Answer: > 20 µM

Question: With `COc1ccc(Oc2ncc3ncc(=O)n(C4CC4)c3n2)cc1` as the compound, how does the Potency read?
Answer: > 20 µM

Question: With `COc1ccc(C(=O)N2CCC[C@@]3(CCN(C(=O)Nc4cccc(F)c4)C3)C2)cc1` as the compound, how does the Potency read?
Answer: > 20 µM

Question: For `Cn1c(=O)c(-c2ccc(F)cc2)nc2cnc(OCc3ccccc3)nc21`, which Potency is on record?
Answer: > 20 µM

Question: `CN1CCN(c2ncnc3ccc(-c4ccc(C(=O)N(C)C)cc4)cc23)CC1` was tested. Which Potency did it give?
Answer: > 20 µM

Question: Which Potency does the source give for `COc1ccc(-c2nc3cnc(OC)nc3n(Cc3cccs3)c2=O)cc1` here?
Answer: > 20 µM

Question: With `COc1ccccc1-c1nc(NCCc2cnc[nH]2)c2ccccc2n1` as the compound, how does the Potency read?
Answer: > 20 µM

Question: How did the Potency turn out when `Cc1cnc(CNc2nc(-c3ccc(C(=O)N(C)C)cc3)nc3ccccc23)cn1` was run?
Answer: > 20 µM

Question: How did the Potency turn out when `N#Cc1ccc(CN2CC3(CCN(C(=O)c4csnn4)CC3)C2)cc1` was run?
Answer: > 20 µM

Question: With `COc1cccc(Nc2ncc3nc(-c4cn(C)c5ccccc45)c(=O)n(CCC#N)c3n2)c1` as the compound, how does the Potency read?
Answer: > 20 µM

Question: With `COc1ccc(Oc2ncc3ncc(=O)n(CCC#N)c3n2)cc1` as the compound, how does the Potency read?
Answer: > 20 µM

Question: How did the Potency turn out when `CS(=O)(=O)N1CCC[C@@]2(CCN(Cc3ccc(C#N)cc3)C2)C1` was run?
Answer: > 20 µM

Question: `O=C(c1cnccn1)N1CCC2(CC1)CN(c1ncccn1)C2` was tested. Which Potency did it give?
Answer: > 20 µM

Question: `CNc1ncnc2ccc(-c3ccccc3OC)cc12` was tested. Which Potency did it give?
Answer: > 20 µM

Question: `CC(C)CN1CC2(CCN(C(=O)c3ccco3)CC2)C1` was tested. Which Potency did it give?
Answer: > 20 µM

Question: With `Cc1nc2cnc(N(C)C)nc2n(CCc2ccccc2)c1=O` as the compound, how does the Potency read?
Answer: > 20 µM

Question: For `COCC(=O)N1CCC[C@@]2(CCN(c3ncccn3)C2)C1`, which Potency is on record?
Answer: > 20 µM

Question: How did the Potency turn out when `CN(Cc1ccco1)c1cc(-c2ccoc2)ncn1` was run?
Answer: > 20 µM

Question: How did the Potency turn out when `CS(=O)(=O)Nc1cccc(-c2ccc3ncnc(NCc4cccnc4)c3c2)c1` was run?
Answer: > 20 µM
